PubChem BioAssay (NCATS)
Inconclusive results are not listed. Values without a mark were called inactive. The source made the active and inactive calls. Calls follow the shape of the dose curve; as a rule, active = well fitted cell-killing curve with a large enough effect; inconclusive = small, poorly fitted or top-dose-only effect, or effect the other way; inactive = no such curve, though single readings can be large or run the other way.

Test: Quantitative High-Throughput drug screen in 47 multiple myeloma cell lines against the NCATS MIPE library collection: MM1R_ATCC cell viability assay (AID 1918981)
Conditions: MM1R multiple myeloma cells, CellTiter-Glo viability, 48 h; series mostly up to 45.8 µM; viability (% of control): at the top concentration
Method in brief: (§1)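 Viability after 48 h drug exposure was measured as ATP-dependent luminescence. Cells, 500 per well, sat at 37 °C under 5% CO2; DMSO wells set 100%, media-only wells 0%.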
Also: nearly all actives have a fitted effect of over 35% in size.
Potency is read from the fitted curve at half-maximal effect.

| Compound | viability (% of control) [%] | Potency |
| --- | --- | --- |
| CCOC(=O)c1cncn1[C@H](C)c1ccccc1 | 114 | – |
| CCOP(=O)(OCC)C(C)NC(=O)N(CCCl)N=O (stereo not drawn) | 122 | – |
| c1ccc(CCCN2CCN(CCOC(c3ccccc3)c3ccccc3)CC2)cc1 | – | 23.5 µM (active) |
| O=C(O)CNC(=O)c1c(O)c2ccccc2n(Cc2ccccc2)c1=O | 113 | – |
| C[C@]12CC[C@H](O)CC1=CC[C@H]1[C@H]3CCC(=O)[C@@]3(C)CC[C@@H]12 | 93.9 | – |
| CC(C)[C@H]1C(=O)N[C@H](CO)Cc2c[nH]c3cccc(c23)N1C | 119 | – |

Test: Quantitative High-Throughput drug screen in 47 multiple myeloma cell lines against the NCATS MIPE library collection: LP1_DSMZ cell viability assay (AID 1918982)
Conditions: LP1 myeloma viability, CellTiter-Glo ATP luminescence, 48 h; series mostly up to 45.8 µM; viability (% of control): at the top concentration
Method in brief: as §1

| Compound | viability (% of control) [%] | Potency |
| --- | --- | --- |
| CC(N[C@H]1C[C@H]1c1ccccc1)c1ccc2c(c1)OCCO2 (stereo partly drawn) | 86 | – |
| CC(=Cc1csc(C)n1)[C@@H]1C[C@H]2O[C@]2(C)CCC[C@H](C)[C@@H](O)[C@@H](C)C(=O)C(C)(C)[C@@H](O)CC(=O)O1 | 45.9 | – |
| O=c1cccc2n1CC1CNC[C@H]2C1 | 101 | – |
| Cc1c(N)nc([C@H](CC(N)=O)NC[C@@H](N)C(N)=O)nc1C(=O)N[C@H](C(=O)N[C@@H](C)[C@H](O)[C@@H](C)C(=O)N[C@@H](C(=O)NCCc1nc(-c2nc(C(=O)NCCC[S+](C)C)cs2)cs1)[C@@H](C)O)C(O[C@H]1O[C@H](CO)[C@H](O)[C@@H](O)[C@@H]1O[C@H]1O[C@H](CO)[C@@H](O)[C@H](OC(N)=O)[C@H]1O)c1cnc[nH]1 (stereo partly drawn) | 92.6 | – |
| NC1CC1c1ccccc1 (stereo not drawn) | 110 | – |
| CCOC(=O)c1cncn1[C@H](C)c1ccccc1 | 112 | – |
| C[C@](O)(COc1ccc(C#N)cc1)C(=O)Nc1ccc(C#N)c(C(F)(F)F)c1 | 74.9 | – |
| CC(O)=C(C#N)C(=O)Nc1cc(Br)ccc1Br | 86.8 | – |
| CCN(CC)C(=O)c1ccc(C2=CC3(CCNCC3)Oc3cccc(O)c32)cc1 | 80.8 | – |
| C#CC1(O)CCC2C3CCC4=CC(=O)CCC4(C)C3CCC21C (stereo not drawn) | 102 | – |
| CCC(=O)OC1CCC2C3CCC4=CC(=O)CC[C@@]4(C)C3CC[C@]12C (stereo partly drawn) | 92.8 | – |
| CC(=O)N(C)c1cccc(-c2ccnc3c(C(=O)c4cccs4)cnn23)c1 | 92.4 | – |
| c1ccc(CCCN2CCN(CCOC(c3ccccc3)c3ccccc3)CC2)cc1 | – | 20.9 µM (active) |
| O=C(O)CNC(=O)c1c(O)c2ccccc2n(Cc2ccccc2)c1=O | 105 | – |
| CN(C)NC(=O)CCC(=O)O | 110 | – |
| O=C(Oc1ccc([N+](=O)[O-])cc1)N1CCC(C(O)(c2ccc3c(c2)OCO3)c2ccc3c(c2)OCO3)CC1 | 93 | – |
| CN(C)[C@@H]1C(=O)C(C(N)=O)=C(O)[C@@]2(O)C(=O)C3=C(O)c4c(O)cccc4[C@@](C)(O)[C@H]3[C@H](O)[C@@H]12 | 90.3 | – |
| NC1=NC(=O)N2CC12 (stereo not drawn) | 115 | – |
| CC(C)N(CCNC(=O)CN1CCCC1=O)C(C)C | 105 | – |
| CCCN1CCO[C@@H]2c3cc(O)ccc3OC[C@@H]21 | – | 20.9 µM (active) |
| CC[C@@H](C(N)=O)N1CCCC1=O | 99 | – |
| C#C[C@]1(O)C=C[C@@H]2[C@@H]3CCC4=CC(=O)CC[C@@H]4[C@H]3CC[C@@]21CC | 92 | – |
| C[C@]12CC[C@H](O)CC1=CC[C@H]1[C@H]3CCC(=O)[C@@]3(C)CC[C@@H]12 | 84.2 | – |
| O=C1C=CC[C@@H]2[C@H]3CCCN4CCC[C@@H](CN12)[C@@H]34 | 89.4 | – |
| CC1(N2CCC(n3c([C@@H]4CCCNC4)nc4ccccc43)CC2)CCCCCCC1 | – | 23.5 µM (active) |
| CC(=CCCC1=CCC(C2=CC(=O)OC2O)OC1O)CCC1=C(C)CCCC1(C)C (stereo not drawn) | 84.9 | – |
| C[C@@H]1CC[C@@]2(OC1)O[C@H]1C[C@H]3[C@@H]4CC=C5C[C@@H](O[C@@H]6O[C@H](CO)[C@@H](O[C@@H]7O[C@@H](C)[C@H](O)[C@@H](O)[C@@H]7O)[C@H](O)[C@@H]6O[C@@H]6O[C@@H](C)[C@H](O)[C@@H](O)[C@@H]6O)CC[C@]5(C)[C@@H]4CC[C@]3(C)[C@@H]1[C@H]2C | – | 2.96 µM (active) |
| COc1ccc2c(c1)[C@]13CCCCC1C(C2)N(C)CC3 (stereo partly drawn) | 92.7 | – |
| C[C@]12CCC(=O)C(O)=C1CC[C@@H]1[C@H]3CCC(=O)[C@@]3(C)CC[C@@H]12 | 91.7 | – |

Test: Quantitative High-Throughput drug screen in 47 multiple myeloma cell lines against the NCATS MIPE library collection: KMS28PE_JCRB cell viability assay (AID 1918983)
Conditions: KMS28PE multiple myeloma viability, CellTiter-Glo ATP, 48 h; series mostly up to 45.8 µM; viability, % of DMSO control: at the top concentration
Method in brief: as §1

| Compound | Potency | viability, % of DMSO control [%] |
| --- | --- | --- |
| CC(N[C@H]1C[C@H]1c1ccccc1)c1ccc2c(c1)OCCO2 (stereo partly drawn) | 0.469 µM (active) | – |
| O=c1cccc2n1CC1CNC[C@H]2C1 | – | 119 |
| Cc1c(N)nc([C@H](CC(N)=O)NC[C@@H](N)C(N)=O)nc1C(=O)N[C@H](C(=O)N[C@@H](C)[C@H](O)[C@@H](C)C(=O)N[C@@H](C(=O)NCCc1nc(-c2nc(C(=O)NCCC[S+](C)C)cs2)cs1)[C@@H](C)O)C(O[C@H]1O[C@H](CO)[C@H](O)[C@@H](O)[C@@H]1O[C@H]1O[C@H](CO)[C@@H](O)[C@H](OC(N)=O)[C@H]1O)c1cnc[nH]1 (stereo partly drawn) | – | 107 |
| CC(C)(O)C(=O)Nc1ccc([N+](=O)[O-])c(C(F)(F)F)c1 | – | 149 |
| CC(O)=C(C#N)C(=O)Nc1cc(Br)ccc1Br | 14.8 µM (active) | – |
| CCN(CC)C(=O)c1ccc(C2=CC3(CCNCC3)Oc3cccc(O)c32)cc1 | – | 115 |
| C#CC1(O)CCC2C3CCC4=CC(=O)CCC4(C)C3CCC21C (stereo not drawn) | 20.9 µM (active) | – |
| CCOP(=O)(OCC)C(C)NC(=O)N(CCCl)N=O (stereo not drawn) | – | 129 |
| CCC(=O)OC1CCC2C3CCC4=CC(=O)CC[C@@]4(C)C3CC[C@]12C (stereo partly drawn) | – | 124 |
| CC(=O)N(C)c1cccc(-c2ccnc3c(C(=O)c4cccs4)cnn23)c1 | – | 142 |
| COc1ccc2c(c1)CN(C)CC2c1ccc(Cl)c(Cl)c1 (stereo not drawn) | 18.7 µM (active) | – |
| O=C(Oc1ccc([N+](=O)[O-])cc1)N1CCC(C(O)(c2ccc3c(c2)OCO3)c2ccc3c(c2)OCO3)CC1 | – | 107 |
| CC(C)N(CCNC(=O)CN1CCCC1=O)C(C)C | – | 113 |
| COc1cc([C@@H]2c3cc4c(cc3[C@@H](O)C3COC(=O)C32)OCO4)cc(OC)c1O (stereo partly drawn) | 0.0418 µM (active) | – |
| CCCN1CCO[C@@H]2c3cc(O)ccc3OC[C@@H]21 | – | 119 |
| C#C[C@]1(O)C=C[C@@H]2[C@@H]3CCC4=CC(=O)CC[C@@H]4[C@H]3CC[C@@]21CC | – | 135 |
| C[C@]12CC[C@H](O)CC1=CC[C@H]1[C@H]3CCC(=O)[C@@]3(C)CC[C@@H]12 | – | 114 |
| O=C1C=CC[C@@H]2[C@H]3CCCN4CCC[C@@H](CN12)[C@@H]34 | 16.6 µM (active) | – |
| CC1(N2CCC(n3c([C@@H]4CCCNC4)nc4ccccc43)CC2)CCCCCCC1 | – | 87.1 |
| CCNC(=O)CC1N=C(c2ccc(Cl)cc2)c2cc(OC)ccc2-n2c(C)nnc21 (stereo not drawn) | 20.9 µM (active) | – |
| C[C@@H]1CC[C@@]2(OC1)O[C@H]1C[C@H]3[C@@H]4CC=C5C[C@@H](O[C@@H]6O[C@H](CO)[C@@H](O[C@@H]7O[C@@H](C)[C@H](O)[C@@H](O)[C@@H]7O)[C@H](O)[C@@H]6O[C@@H]6O[C@@H](C)[C@H](O)[C@@H](O)[C@@H]6O)CC[C@]5(C)[C@@H]4CC[C@]3(C)[C@@H]1[C@H]2C | 2.96 µM (active) | – |
| COc1ccc2c(c1)[C@]13CCCCC1C(C2)N(C)CC3 (stereo partly drawn) | – | 108 |
| CC(C)[C@H]1C(=O)N[C@H](CO)Cc2c[nH]c3cccc(c23)N1C | 0.264 µM (active) | – |
